Source: PubChem BioAssay (National Center for Advancing Translational Sciences (NCATS))
Most compounds without a hit are left out; they make up all but 5.3% or so of the library.
TDP1 inh = inhibitors of human tyrosyl-DNA phosphodiesterase TDP1. AID 485290. recombinant TDP1, AlphaScreen DNA substrate cleavage. Q9NUW8. Potency, µM (doses to about 130 µM), hits mostly inhibitors. hit rate 0.28% among 350,000; further: nearly all actives have a fitted effect of over 40% in size
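Recombinant human Tdp1 (E. coli-expressed, 1 nM final) preincubated with compounds 15 min at room temperature, then 5'-biotin/3'-phosphotyrosine-FITC DNA substrate (15 nM final) added for 5 min. AlphaScreen beads (10 ug/ml final) added 10 min; cleavage lowers signal.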
BAZ2B block = inhibitors of human BAZ2B bromodomain; AlphaScreen BAZ2B-H3K14Ac peptide displacement; Potency, µM (top dose mostly 114 µM), actives largely listed as inhibitors; hit rate 4.4% among 360,000; further: nearly all actives have a fitted effect of over 60% in size
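BAZ2B 50 nM plus b-H3(5-23)K14Ac 50 nM, PBS pH 7.4/0.01% Tween-20, 30 min RT; compound added (max 110 uM), 30 min RT; streptavidin donor/Ni-chelate acceptor beads 10 ug/mL final, 20 min dark; AlphaScreen read.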
HP1b binding inh = blocks HP1-beta chromodomain binding to methylated histone tails | Potency, µM (series often up to 114 µM), usual class: inhibitors | AlphaScreen HP1-beta / biotin-H3K9me3 peptide binding | hit rate 0.56% among 390,000; further: nearly all actives have a fitted effect of over 70% in size
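AlphaScreen: HP1-beta (50 nM) preformed 30 min with biotin-H3(1-18)K9me3 peptide (50 nM) in PBS pH 7.4, 0.01% Tween-20. Compound added for 30 min at RT, then streptavidin donor/nickel chelate acceptor beads (10 ug/mL) for 30 min.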
Six1-Eya2 inh = blocks human Six1 binding to Eya2; Q15475+O00167; AlphaScreen GST-Six1/His-Eya2 binding, biochemical; active compounds read low; activity change, % (concentration not given with the values); hit rate 0.56% among 360,000; in the data active means activity change below about -65%; inconclusive means mostly about -30% to -63%
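AlphaScreen luminescence read after one hour at 37 °C in darkness. Pin-transferred compounds met GST-Six1 and His-Eya2 protein (5X stock 250 nM/500 nM) plus glutathione donor and Ni-chelate acceptor beads (5X, 50 ug/mL).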
JMJD2A Tudor inh = inhibitors of human JMJD2A Tudor domain. O75164. AlphaScreen JMJD2A-Tudor / H3K4me3 peptide binding. Potency, µM (doses to about 114 µM), most hits filed as inhibitors. hit rate 4.4% among 390,000; further: nearly all actives have a fitted effect of over 50% in size
CtBP-E1A blk = CtBP/E1A binding inhibition; activity change, % (concentration not given with the values); AID 651724; AlphaScreen GST-E1A/His-CtBP binding, 1536-well; active compounds read low; hit rate 0.49% among 340,000; in the data active means activity change below about -65%; inconclusive means mostly about -30% to -63%
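In 5 uL wells, 23 nL compound meets equimolar GST-E1A and His-CtBP (5X stock 125 nM each) for 2 h, 37 °C. Beads (5X, 50 ug/mL) then 1 h, 37 °C, dark.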
Numbers stand for hits; - = inactive; ? = inconclusive; . = no result given; [ ] = another dose, or the depositor's remark. Unless noted, the call rests on the fitted dose curve; in most records, active means well fitted inhibition curve with a large enough effect; inconclusive means small, poorly fitted or top-dose-only effect; inactive means no such curve, though single readings can be large or run the other way.

SMILES | TDP1 inh | BAZ2B block | HP1b binding inh | Six1-Eya2 inh | JMJD2A Tudor inh | CtBP-E1A blk
O=C(/C=C/c1cccc([N+](=O)[O-])c1)Nc1cc(C(=O)O)cc(C(=O)O)c1 | - | ? | ? | - | 17.8µM | -
CCn1nc(-c2ccccc2)c(-c2ccccc2)c(C(=O)Nc2nc(C)c(C(=O)N(C)C)s2)c1=O | - | ? | - | . | - | .
CCOC(=O)C1=C(C)N(c2ccc(OC)cc2)C(=O)/C1=C\c1ccc(O)c(OCC)c1 | - | 50.1µM | ? | - | 14.1µM | -
CC(=O)c1ccc(C2C=CC(Oc3ccc(F)cc3C)C(CO)O2)cc1 (stereo not drawn) | -[21 µM] | . | . | . | . | .
COc1cccc(C(=O)N2CCN(Cc3ccc(OC)cc3OC)CC2)c1 | . | 25µM | ? | - | 13µM | -
COc1ccc(N2CCN(CCCNC(=O)c3cc4sccc4n3C)CC2)cc1 | - | 39.8µM | - | ? | 31.6µM | ?
Cc1cc(C)c(NC(=O)CSc2nc(=O)n(Cc3cccnc3)c3c2CCC3)c(C)c1 | - | - | - | . | - | .
Cc1ccc(-n2ncc(C(=O)NCc3cccs3)c2C2CCN(C(=O)OC(C)(C)C)CC2)cc1C | - | - | - | . | - | .
COc1ccc(OC)c(C2Nc3c(Cl)ccc(C(=O)O)c3C3C=CCC32)c1 (stereo not drawn) | . | - | ? | - | ? | -
O=C(NCC1CCCO1)C(=O)N/N=C/c1cc(Cl)ccc1O (stereo not drawn) | . | ? | - | -80 | 40µM | -94
O=C(NCc1ccccc1)C1CCCN1S(=O)(=O)c1ccc(F)cc1 (stereo not drawn) | - | ? | - | - | - | -81
CC(C)c1ccc(CN(Cc2ccco2)c2cnc(S(C)(=O)=O)nc2C(=O)Nc2ccc(F)cc2)cc1 | - | - | - | . | ? | .
CC1CCCN(C2=C(NS(=O)(=O)c3ccc(Br)cc3)C(=O)c3ccccc3C2=O)C1 (stereo not drawn) | . | 3.5µM | ? | - | 3.5µM | ?
COc1cc(NC(=O)c2ccc(Cl)cc2)c(OC)cc1NC(=O)CN1CCCCC1 | - | 40µM | ? | - | -[11.4 µM] | .
COc1cc2[nH]c(=S)nc(NC3CCCCCC3)c2cc1OC | - | - | - | -71.3 | - | -67.1
CC(C)CN1CCc2nc(-c3ccccc3)c3c(c2CC1)COC(C)C3 (stereo not drawn) | -[21 µM] | . | . | . | . | .
CC(=O)NC(c1ccccc1)c1c(O)ccc2ccccc12 (stereo not drawn) | - | 31.6µM | - | - | - | -
CCCN1C(=O)C(NC(C)=O)c2ccccc21 (stereo not drawn) | - | - | - | - | - | -
COc1ccc(/C=N/n2c(-c3cccs3)n[nH]c2=S)cc1 | - | - | - | - | 45µM | -
Cc1ccc(C)c(SCC(=O)OCC(=O)Nc2ncc(C(F)(F)F)cc2Cl)c1 | - | - | - | - | - | -
C=CCn1c(-c2ccccc2OC)n[nH]c1=S | - | - | - | - | 6.3µM | -
O=C(CSc1cn[nH]n1)Nc1ccccc1C(=O)O | . | - | - | - | 79.4µM | -
CCCCN(Cc1ccc(Cl)c(Cl)c1)c1ccc(Br)cn1 | . | . | - | . | - | .
CCOC(=O)c1c(C)oc2c1c(C=NCC1CCCO1)c(O)c1ccccc12 (stereo not drawn) | - | - | - | - | - | -
O=C(CN1CCCCCCC1)N/N=C/c1ccc([N+](=O)[O-])o1 | . | 50µM | ? | - | 18µM | ?
SMILES | TDP1 inh | BAZ2B block | HP1b binding inh | Six1-Eya2 inh | JMJD2A Tudor inh | CtBP-E1A blk
Cc1sc2nc(C3CC3)nc(N3CCN(C(=O)c4ccc(Cl)cc4)CC3)c2c1C | - | ? | - | - | 45µM | -
CCOC(=O)C1=C(O)/C(=C\c2ccc(CNS(=O)(=O)c3ccc(Br)cc3)o2)N=C1C | - | - | - | - | 56µM | -
Cc1ccc(CNC(=O)COc2ccc(C)nc2[N+](=O)[O-])cc1 | - | - | - | - | - | -
COc1ccccc1/C=C1\N=C(C(C)(C)C)OC1=O | - | - | ? | - | 50.1µM | .
C=CCNc1sc(C(=O)c2ccccc2)c(N)c1-c1nc2ccccc2s1 | - | ? | 25.1µM | ? | ? | ?
CCOC(=O)c1cnc2c(C)c(Cl)ccc2c1Nc1ccc(N2CCOCC2)cc1 | . | 10µM | - | . | ? | .
COC(=O)C1=C(C(=O)OC)[C@@H]2N(Cc3ccccc3)c3ccccc3[C@@]23C[C@@H](C(=O)OC)N(S(=O)(=O)c2ccc(OC)cc2)C3=N1 | -[21 µM] | . | . | . | . | .
C=CC[C@](C)(Nc1ccc(OC)cc1)C(=O)OCC | - | . | . | . | . | .
O=c1c2ccccc2c(C=NC2CCN(Cc3ccccc3)CC2)c(O)n1Cc1ccc2c(c1)OCO2 | - | 8.9µM | . | . | . | .
COc1ccccc1CNC(=O)CCC1N=C2c3ccccc3N=C(SCc3ccc(Cl)cc3)N2C1=O (stereo not drawn) | - | - | - | . | - | .
CCOC(=O)N1CCN(c2c(N3CCN(c4ccccn4)CC3)c(=O)c2=O)CC1 | - | - | - | - | - | -
CC1CN(CCCCOc2ccc3ccccc3c2)CC(C)O1 (stereo not drawn) | - | ? | ? | - | 1.41µM | -
O=C1ON=C(c2ccccc2)/C1=C/c1ccc(O)cc1 | - | - | - | - | - | .
CCN(CC)C(=O)c1sc2c(c1C)c(=O)n(-c1ccccc1)c(=O)n2CC(=O)Nc1ccc(C)cc1C | - | - | - | . | - | .
CCOC(=O)OCC1OC(c2ccc(C(C)=O)cc2)C=CC1OC(=O)OCC (stereo not drawn) | -[21 µM] | . | . | . | . | .
CC1CCC2C(=O)OC(CO)CN2C1c1ccc(Br)cc1 (stereo not drawn) | -[21 µM] | . | . | . | . | .
Cc1ccc(NC(=O)c2ccc(CN3CC(=O)N4CCCCC4C3=O)cc2)cc1 (stereo not drawn) | - | - | - | . | - | .
O=C(NCCCN1CCOCC1)C(=O)N/N=C/c1ccccc1O | . | 28µM | - | -75 | 28µM | ?
